Most compounds without a hit are left out; they make up all but 13% or so of the library.
HCMV antiviral – inhibitors of human cytomegalovirus | activity change, negative = inhibition, % at 57.5 µM | 410,000 compounds, 4.5% hits | HFF cells, HCMV-luciferase reporter, 72 h; hits give low values; in the data active = activity change below about -60%; inconclusive = no clear call, values can overlap the other calls; inactive = above about -39%
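Compounds were evaluated in HFFs infected with an HCMV luciferase reporter virus (MOI 1 PFU/cell). Luciferase in lysates collected 72 h post infection served as the replication measure.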
HCV inh – HCV inhibition; Huh7.5.1 HCVcc-Cre infection, luciferase reporter, 44 h; Potency, µM (series often up to 41.8 µM), for the others: top-dose activity change, negative = inhibition, hits mostly inhibitors; 340,000 compounds, 3.4% hits; also: potency is read from the fitted curve at half-maximal effect
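After 44 h co-culture of compound, cells and HCVcc-Cre (~0.5 moi), substrate is added for 15 min at room temperature and luciferase measured over 15 sec. Cells were seeded at 1,000/well and pre-cultured 4 h.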
Pf growth 96h – inhibits malaria parasite growth, 96 h. P. falciparum luciferase reporter growth, 96 h. Potency, µM (series often up to 28.7 µM), for the others: at the highest dose activity change, negative = inhibition, most hits filed as inhibitors. 320,000 compounds, 6.9% hits. AID 504834; also: potency is read from the fitted curve at half-maximal effect
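Plates of compound plus infected erythrocytes (2% hematocrit, 0.05% parasitemia final) incubate 96 hours, 37 C, 5% CO2. Detection reagent added; reduced luminescence from the parasites' luciferase reporter flags inhibition.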
Pf growth 48h – P. falciparum growth inhibition at 48 hours (one generation); 310,000 compounds, 5.9% hits; P. falciparum luciferase growth in erythrocytes, 48 h; Potency, µM (top dose mostly 28.7 µM), for inactives: top-dose activity change, negative = inhibition, most hits filed as inhibitors; also: potency is read from the fitted curve at half-maximal effect
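Cell-based growth assay: transgenic P. falciparum expressing firefly luciferase, cultured in red cells within RPMI 1640 containing 0.5% w/v Albumax, 24 mM bicarbonate and gentamycin. A drop in luciferase activity indicates inhibition.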
Numbers without * were called inactive; ? = inconclusive; . = not tested or not shown; ! = not active in a repeat; [ ] = remark or other dose. Unless noted, calls follow the shape of the dose curve; as a rule, active = well fitted inhibition curve with a large enough effect; inconclusive = small, poorly fitted or top-dose-only effect, or another doubt; inactive = no such curve, though single readings can be large or run the other way. % is scaled to controls: 0 for no effect and ±100 for the full control effect.

SMILES	HCMV antiviral	HCV inh	Pf growth 96h	Pf growth 48h
CCOC(=O)C(C)Oc1cc(C)cc2oc(=O)c3c(c12)CCCC3 (configuration not stated)	26.3	10µM*	.	.
CCC(C(=O)O)C1OC(C(C)C(O)C(C)C(=O)C(CC)C2OC3(C=CC(O)C4(CCC(C)(C5CCC(O)(CC)C(C)O5)O4)O3)C(C)CC2C)C(C)CC1C (configuration not stated)	.	.	0.0338µM*	0.0536µM*
COc1ccc(NC(=O)C(c2ccc(Cl)cc2)C(C)C)cn1 (configuration not stated)	.	-16.0%	?	1.47µM*
COc1ccc(CN2C(=O)C(C)Nc3ncnc(N4CCOCC4)c32)cc1 (configuration not stated)	-64.6*	-0.5%	.	.
CC(=O)C1=NN(c2ccccc2)C(c2cccs2)N1c1ccc(N(C)C)cc1 (configuration not stated)	-80.5*	?	2.08µM*	.
CNc1nc2cnc(Nc3ccc(F)c(Cl)c3)cc2n1-c1cc(OC)c(OC)c(OC)c1	75.6	.	.	.
COC(=O)[C@@H]1[C@@H](CO)[C@@H]2Cn3c(cccc3=O)[C@@H]2N1C(=O)c1cnccn1	23.1	.	.	.
Cc1ccc(Cl)cc1Nc1nc2ccccc2n2c(C)nnc12	3.5	.	.	.
O=[N+]([O-])c1ccc(CN2CCN(c3ccc4ccccc4n3)CC2)cc1	21.2	?	?	-13.1%
CCOc1ccccc1NC(=O)c1nc(S(=O)(=O)Cc2ccccc2)ncc1Cl	-108.7*	?	?	0.1%
O=C(NNC(=O)C1CC1c1ccccc1)c1ccccc1[N+](=O)[O-] (configuration not stated)	1.2	0.5%	11.7µM*	46.5%
CCOc1ccc(NC(=O)CN(C)C(=O)CCCc2c[nH]c3ccccc23)cc1OCC	-37.8	?	?	10.4µM*
Cc1nc(Nc2nc(CSc3nc4ccccc4[nH]3)cc(=O)[nH]2)nc2ccccc12	-103.3*	?	9.28µM*	?
CCN(c1cccc(C)c1)c1ncnc2nc[nH]c12	-25.3	?	?	?
Cc1cc(NS(=O)(=O)c2cn(C)c(C)n2)ccc1Br	-6.3	.	.	.
CC(C)C[C@H]1COc2cc(N3CCC[C@@H]3CO)ccc2S(=O)(=O)N1	-1.9	.	.	.
O=C(NCC(c1ccco1)S(=O)(=O)c1cccs1)c1ccc(F)c(F)c1 (configuration not stated)	-6.4	.	.	.
COc1ccc(-n2nc(C(=O)Nc3ccc4c(c3)OCO4)c3c4ccccc4n(C)c3c2=O)cc1	84.5	11.0%	70.3%	?
CCCc1cc(C(=O)Nc2c(C)nn(Cc3c(Cl)cccc3Cl)c2C)no1	-30.2	.	.	.
COc1ccc(CCC(=O)N2CCN(S(=O)(=O)c3ccc(OC(F)(F)F)cc3)CC2)cc1	-4.1	4.7%	11.7µM*	9.28µM*
COc1cccc(Cn2cccc(NC(=O)Nc3ccc(C#N)cc3)c2=O)c1	-66.1*	3.98µM*	?	-8.3%
CCCCCCSc1cc(-c2nc3cc(C)ccn3c2NCCCC)ccc1OC	61.6	?	?	9.28µM*
Cc1ccc2nc(SCC(=O)NCc3ccc(F)cc3)[nH]c2c1	-64.6*	-4.3%	1.2%	-14.2%
COc1ccc(C)cc1NC(=O)C(=O)NCCc1sc(-c2ccc(Cl)cc2)nc1C	21.8	.	.	.
CC(=O)N=c1c(C#N)cc2c(=O)n3cccc(C)c3nc2n1CCCOC(C)C	?	-3.1%	10.4µM*	?
SMILES	HCMV antiviral	HCV inh	Pf growth 96h	Pf growth 48h
O=C(CSc1nc2ccccc2c(=O)n1Cc1ccco1)N1CCCCCC1	?	11.2µM*	30.6%	5.22µM*
CSc1ccc(/C=C/C(=O)c2ccc(NC(C)=O)cc2)cc1	53.6	-25.3%	0.657µM*	-3.5%
COc1cccc(CN2CCN(c3cccc(C(F)(F)F)c3)CC2)c1OC	-31.8	-11.9%	.	-29.0%
COc1ccc(C)c2sc(NC(=O)c3ccc(S(=O)(=O)N4CCCCC4)cc3)nc12	-8.0	.	.	.
O=C(Oc1cccnc1)c1ccco1	33.6	17.8%	7.9%	18.1%
CCCCCCSc1cc(-c2nc3ccc(C)cn3c2NCc2ccccc2)ccc1OC	54.2	-15.6%[8.37 µM]	10.4µM*	4.15µM*
CC(C)C(C(=O)NCc1ccccc1)N1CCN(C(=O)C2CCCO2)CC1 (configuration not stated)	6.6	.	.	.
CN1c2ccccc2-c2nc(SCC(=O)Nc3ccccc3)ncc2S1(=O)=O	-4.1	.	.	.
C#CCOCCOCCOCCNc1nc(N2CCN(C(=O)CCCCCCCCCCNC(=O)[C@H](CCCCN)n3cc(C[C@@H](C)CC)nn3)CC2)nc(N2CCN(C(=O)CCCCCCCCCCNC(=O)[C@H](CCCN=C(N)N)n3cc(C[C@@H](C)CC)nn3)CC2)n1	.	?	3.29µM*	3.29µM*
CCN(CC)CCN1c2ccccc2Sc2ccccc21	21.4	.	69.0%	?
Cc1c(Cl)cccc1NC(=O)CCN1C(=O)c2ccccc2Sc2ncccc21	-25.7	.	.	.
O=C(Nc1ccccc1)Nc1cccn(Cc2c(F)cccc2Cl)c1=O	-18.6	?	-15.1%	60.9%
CCCCCC/C=N/Nc1nnc(Cc2ccc(OC)c(OC)c2)c(=O)[nH]1	-18.9	-2.8%	31.4%	15.9%
CSc1cccc(NC(=O)Cn2c3ncccc3c(=O)n2-c2ccc(C)cc2)c1	-21.2	.	.	.
Cc1cc2c(cc1S(=O)(=O)N(CCN(C)C)Cc1ccccc1)OCC(=O)N2	0.0	.	.	.
COc1ccc(C(=O)Nc2ccc(NC(C)=O)cc2)cc1S(=O)(=O)N1CCCC1	0.8	-1.8%	?	?
CC(C)(C)C1CCc2sc(-c3nnc(CCl)o3)cc2C1 (configuration not stated)	-11.9	-7.0%	?	13.1µM*
COc1ccc(CS(=O)(=O)/C(Cl)=C(/Cl)C(=O)Nc2ccc(OC)nc2)cc1	.	3.98µM*	?	.
Cc1ccccc1CN1C(=O)c2ccccc2Sc2ccc(C(=O)NCCc3ccccc3)cc21	-24.7	.	.	.
Cc1ccc(S(=O)(=O)N2CCOCC2)cc1C(=O)OCC(=O)NC1CCCC(C)C1C (configuration not stated)	-13.7	?	?	?
CCCn1c2ccccc2c2cnn(CC(=O)N3CCCC(C)C3)c(=O)c21 (configuration not stated)	-61.8*	.	.	.
O=C(N/N=C/C(Br)=C/c1ccccc1)c1ccc([N+](=O)[O-])cc1	-11.0	-28.9%	18.2%	-7.7%
CCN(CC)S(=O)(=O)c1ccc(S(=O)(=O)Nc2cc3c(cc2C(C)=O)OCO3)cc1	50.6	?	11.7µM*	?
Cc1ccc(CCNC(=O)C(C)n2nc(C)c3c(C)n(-c4ccc(C)cc4)nc3c2=O)cc1 (configuration not stated)	-62.1*	.	.	.
CCOc1ccc(/C=C/C(=O)c2ccc(-c3ccccc3)cc2)cc1	-61.0*	28.9%	22.2%	8.9%
